{"source": "PubChem BioAssay (NCI)", "experiment_in_all_cases": "NCI-60 one-dose screen, 48 h (100 = growth as untreated, 0 = no growth, -100 = all killed)", "conditions_in_all_cases": "10 µM unless noted", "key": {"EKVX NSCLC": {"system": "EKVX NSCLC"}, "SN12C renal": {"system": "SN12C renal"}, "UO-31 renal": {"system": "UO-31 renal"}, "TK-10 renal": {"system": "TK-10 renal"}, "ACHN renal": {"system": "ACHN renal"}, "CAKI-1 renal": {"system": "CAKI-1 renal"}, "A498 renal": {"system": "A498 renal"}, "CCRF-CEM leukemia": {"system": "CCRF-CEM leukemia"}, "MOLT-4 leukemia": {"system": "MOLT-4 leukemia"}}, "note": "The panel holds about 83,000 compounds, 20% with a hit somewhere; the sample as a whole holds those more often.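 Each cell line was grown in a 96-well plate and treated with one concentration of compound for 48 hours. Values below 10 were considered active.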 Values without a mark were called inactive. Activity calls are given as the source filed them."}
{"smiles": "COC1=CC(c2ccc[nH]2)=N/C1=C\\c1[nH]c(C)c(CC(=O)NCc2ccccc2)c1C", "values": [{"measurement": "growth", "setting": "EKVX NSCLC", "result": 21.1, "unit": "%"}, {"measurement": "growth", "setting": "SN12C renal", "result": 29.1, "unit": "%"}, {"measurement": "growth", "setting": "UO-31 renal", "result": "-17.4% (active)"}, {"measurement": "growth", "setting": "TK-10 renal", "result": 24.9, "unit": "%"}, {"measurement": "growth", "setting": "ACHN renal", "result": "8.33% (active)"}, {"measurement": "growth", "setting": "CAKI-1 renal", "result": "1.97% (active)"}, {"measurement": "growth", "setting": "A498 renal", "result": "-5.8% (active)"}, {"measurement": "growth", "setting": "CCRF-CEM leukemia", "result": 22.4, "unit": "%"}, {"measurement": "growth", "setting": "MOLT-4 leukemia", "result": "3.45% (active)"}]}
{"smiles": "CC(C)c1ccc(C(=O)Nc2nc3ccc(O)c(CN(C)C)c3s2)cc1", "values": [{"measurement": "growth", "setting": "EKVX NSCLC", "result": 95.8, "unit": "%"}, {"measurement": "growth", "setting": "SN12C renal", "result": 90.7, "unit": "%"}, {"measurement": "growth", "setting": "UO-31 renal", "result": 91.2, "unit": "%"}, {"measurement": "growth", "setting": "TK-10 renal", "result": 99.6, "unit": "%"}, {"measurement": "growth", "setting": "ACHN renal", "result": 81.6, "unit": "%"}, {"measurement": "growth", "setting": "CAKI-1 renal", "result": 65.4, "unit": "%"}, {"measurement": "growth", "setting": "A498 renal", "result": 72.3, "unit": "%"}, {"measurement": "growth", "setting": "CCRF-CEM leukemia", "result": 73.5, "unit": "%"}, {"measurement": "growth", "setting": "MOLT-4 leukemia", "result": 62.7, "unit": "%"}]}
{"smiles": "CCCCCOC(=O)c1c(C)[nH]c(/C=C2\\N=C(c3ccc[nH]3)C=C2OC)c1C", "values": [{"measurement": "growth", "setting": "EKVX NSCLC", "result": 12.5, "unit": "%"}, {"measurement": "growth", "setting": "SN12C renal", "result": "3.4% (active)"}, {"measurement": "growth", "setting": "UO-31 renal", "result": "-69.6% (active)"}, {"measurement": "growth", "setting": "TK-10 renal", "result": "4.49% (active)"}, {"measurement": "growth", "setting": "ACHN renal", "result": "-72.3% (active)"}, {"measurement": "growth", "setting": "CAKI-1 renal", "result": "-17.3% (active)"}, {"measurement": "growth", "setting": "A498 renal", "result": "-21% (active)"}, {"measurement": "growth", "setting": "CCRF-CEM leukemia", "result": "-13.2% (active)"}, {"measurement": "growth", "setting": "MOLT-4 leukemia", "result": "9.58% (active)"}]}
